The values below come from the supplement of paper PMC10849652.

What all share (assay): log2 fold change, soluble protein after heating vs DMSO (PISA); higher = thermal stabilisation; K562 lysate, 10 uM; active = over 0.2 and 3.5 SD of the protein, either way, in both replicates (recomputed)
Compound in one assay: CN1CC[C@H](c2c(O)cc(O)c3c(=O)cc(-c4ccccc4Cl)oc23)[C@H](O)C1 [alvocidib]
In a few lines: (§1)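 Dounce homogenisation of K562 pellets in PBS pH 7.4 with 1 mM MgCl2 produced a crude extract, used at 1 mg/mL protein. Exposure to 10 μM compound lasted 30 min, and aliquots were then heated for 3 min across 48°C-58°C, pooled and brought to 0.5% NP-40 at 4°C. The supernatant after 21,000xg for 90 min was quantified by TMTpro 16plex LC-MS/MS with channel sums equalised. Duplicate values are given as log-two fold change in thermal stability relative to solvent controls.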

Compound in a further assay: CN1CCc2c(c3ccccc3n2Cc2ccc(C(=O)NO)cc2)C1 [Tubastatin A]
In outline: as §1

Compound in assay [1]: CNC(=O)C1=CC=CC=C1NC2=NC(=NC=C2Cl)NC3=C(C=C(C=C3)N4CCOCC4)OC
In a few lines:
as §1

Compound in another assay: CNC(=O)c1ccc(Nc2ncc(C(F)(F)F)c(NCc3nccnc3N(C)S(C)(=O)=O)n2)cc1 [defactinib]
In a few lines: as §1

Compound in assay [2]: CNc1nc(-c2ccc3c(N)n[nH]c3c2)cc(N2C[C@@H](C(=O)NC3CCCCC3)CC[C@H]2C)n1
In outline:
as §1

Compound in a further assay: COC(=O)N[C@@H](C)CNc1nccc(-c2cn(C(C)C)nc2-c2cc(Cl)cc(NS(C)(=O)=O)c2F)n1 [encorafenib]
In a few lines:
as §1

Compound in assay [3]: COC(=O)[C@H](CCSC)NC(=O)C1=C(C=C(C=C1)NC[C@H](CS)N)C2=CC=CC=C2
In outline: as §1

Compound in a further assay: COc1cc(Nc2ncc3c(n2)-c2ccc(Cl)cc2C(c2c(F)cccc2OC)=NC3)ccc1C(=O)O [alisertib]
In a few lines: as §1

Compound in assay [4]: COc1cc2nc(-c3cc(F)ccc3O)nc(N[C@@H]3CNC[C@H]3C(C)(C)O)c2cc1OC
In outline:
as §1

Compound in the next assay: COc1cc2ncnc(Nc3ccc(F)c(Cl)c3)c2cc1OCCCN1CCOCC1 [gefitinib]
In outline: as §1

About 8,800 targets were measured; listed, in parts, are those with a hit and a random draw of the rest. About 0.5% of all pairs of compound and target were hits.

Sequence of UniProt P51159 (P51159 whole entry, looked up): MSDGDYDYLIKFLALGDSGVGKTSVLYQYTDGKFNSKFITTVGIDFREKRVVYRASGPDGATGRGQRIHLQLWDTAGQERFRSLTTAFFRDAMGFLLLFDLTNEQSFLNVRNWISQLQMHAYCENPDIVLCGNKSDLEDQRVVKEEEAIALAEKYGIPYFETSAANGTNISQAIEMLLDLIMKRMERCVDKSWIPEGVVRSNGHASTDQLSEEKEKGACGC
Sequence of UniProt Q05823 (Q05823 whole entry, looked up): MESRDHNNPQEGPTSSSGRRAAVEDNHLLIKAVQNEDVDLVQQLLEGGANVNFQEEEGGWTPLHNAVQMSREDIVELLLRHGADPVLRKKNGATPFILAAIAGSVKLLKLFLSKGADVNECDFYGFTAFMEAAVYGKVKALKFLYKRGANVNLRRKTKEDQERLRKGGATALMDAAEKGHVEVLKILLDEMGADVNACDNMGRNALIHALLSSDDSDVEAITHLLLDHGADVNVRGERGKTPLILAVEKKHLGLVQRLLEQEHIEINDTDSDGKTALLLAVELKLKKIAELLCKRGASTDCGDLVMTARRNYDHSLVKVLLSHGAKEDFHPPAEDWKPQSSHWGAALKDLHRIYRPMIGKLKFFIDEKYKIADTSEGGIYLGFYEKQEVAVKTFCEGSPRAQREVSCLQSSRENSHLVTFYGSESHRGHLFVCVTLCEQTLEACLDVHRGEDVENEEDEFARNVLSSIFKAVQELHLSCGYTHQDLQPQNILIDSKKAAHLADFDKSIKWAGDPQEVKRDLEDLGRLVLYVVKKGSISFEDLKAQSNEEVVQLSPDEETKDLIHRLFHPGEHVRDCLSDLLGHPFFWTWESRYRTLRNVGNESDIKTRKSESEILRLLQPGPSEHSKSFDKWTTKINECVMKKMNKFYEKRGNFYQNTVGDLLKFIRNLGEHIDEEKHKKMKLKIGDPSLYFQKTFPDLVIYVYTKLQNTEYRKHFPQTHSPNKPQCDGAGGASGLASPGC
Sequence of UniProt Q8WZA2 (Q8WZA2 whole entry, looked up): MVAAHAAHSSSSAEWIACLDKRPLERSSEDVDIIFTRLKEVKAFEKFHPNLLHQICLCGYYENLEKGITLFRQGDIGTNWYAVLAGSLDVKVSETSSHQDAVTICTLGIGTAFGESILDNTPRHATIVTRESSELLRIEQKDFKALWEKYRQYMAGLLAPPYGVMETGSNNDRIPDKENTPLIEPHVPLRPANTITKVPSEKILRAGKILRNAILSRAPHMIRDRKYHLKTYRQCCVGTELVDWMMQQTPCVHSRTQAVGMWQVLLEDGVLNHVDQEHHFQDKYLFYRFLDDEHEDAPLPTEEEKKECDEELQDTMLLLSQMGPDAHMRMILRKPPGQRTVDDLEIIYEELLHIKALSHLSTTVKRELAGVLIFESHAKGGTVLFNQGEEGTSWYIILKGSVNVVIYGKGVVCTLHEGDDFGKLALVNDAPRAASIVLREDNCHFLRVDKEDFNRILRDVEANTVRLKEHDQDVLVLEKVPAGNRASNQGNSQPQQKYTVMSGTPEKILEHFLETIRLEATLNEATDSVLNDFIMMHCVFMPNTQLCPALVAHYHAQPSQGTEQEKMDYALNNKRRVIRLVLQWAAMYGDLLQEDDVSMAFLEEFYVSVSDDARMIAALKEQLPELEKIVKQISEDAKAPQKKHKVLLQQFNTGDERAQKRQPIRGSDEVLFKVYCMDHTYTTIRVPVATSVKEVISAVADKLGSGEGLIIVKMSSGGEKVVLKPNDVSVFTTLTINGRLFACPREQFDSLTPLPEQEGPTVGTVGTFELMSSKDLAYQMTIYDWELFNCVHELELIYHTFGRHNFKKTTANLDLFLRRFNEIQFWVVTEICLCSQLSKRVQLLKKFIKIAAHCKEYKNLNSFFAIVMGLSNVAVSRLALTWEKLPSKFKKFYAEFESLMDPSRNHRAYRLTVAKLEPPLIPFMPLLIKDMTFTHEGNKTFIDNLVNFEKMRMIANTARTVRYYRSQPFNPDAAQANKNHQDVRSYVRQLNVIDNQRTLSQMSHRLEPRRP
Sequence of UniProt Q9BWG6 (Q9BWG6 whole entry, looked up): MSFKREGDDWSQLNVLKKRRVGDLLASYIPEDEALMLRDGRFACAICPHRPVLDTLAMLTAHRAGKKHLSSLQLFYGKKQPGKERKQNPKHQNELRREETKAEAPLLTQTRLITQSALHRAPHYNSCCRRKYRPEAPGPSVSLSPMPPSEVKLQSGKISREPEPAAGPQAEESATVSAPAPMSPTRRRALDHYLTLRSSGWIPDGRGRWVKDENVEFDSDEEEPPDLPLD
Sequence of UniProt Q13464 (Q13464 whole entry, looked up): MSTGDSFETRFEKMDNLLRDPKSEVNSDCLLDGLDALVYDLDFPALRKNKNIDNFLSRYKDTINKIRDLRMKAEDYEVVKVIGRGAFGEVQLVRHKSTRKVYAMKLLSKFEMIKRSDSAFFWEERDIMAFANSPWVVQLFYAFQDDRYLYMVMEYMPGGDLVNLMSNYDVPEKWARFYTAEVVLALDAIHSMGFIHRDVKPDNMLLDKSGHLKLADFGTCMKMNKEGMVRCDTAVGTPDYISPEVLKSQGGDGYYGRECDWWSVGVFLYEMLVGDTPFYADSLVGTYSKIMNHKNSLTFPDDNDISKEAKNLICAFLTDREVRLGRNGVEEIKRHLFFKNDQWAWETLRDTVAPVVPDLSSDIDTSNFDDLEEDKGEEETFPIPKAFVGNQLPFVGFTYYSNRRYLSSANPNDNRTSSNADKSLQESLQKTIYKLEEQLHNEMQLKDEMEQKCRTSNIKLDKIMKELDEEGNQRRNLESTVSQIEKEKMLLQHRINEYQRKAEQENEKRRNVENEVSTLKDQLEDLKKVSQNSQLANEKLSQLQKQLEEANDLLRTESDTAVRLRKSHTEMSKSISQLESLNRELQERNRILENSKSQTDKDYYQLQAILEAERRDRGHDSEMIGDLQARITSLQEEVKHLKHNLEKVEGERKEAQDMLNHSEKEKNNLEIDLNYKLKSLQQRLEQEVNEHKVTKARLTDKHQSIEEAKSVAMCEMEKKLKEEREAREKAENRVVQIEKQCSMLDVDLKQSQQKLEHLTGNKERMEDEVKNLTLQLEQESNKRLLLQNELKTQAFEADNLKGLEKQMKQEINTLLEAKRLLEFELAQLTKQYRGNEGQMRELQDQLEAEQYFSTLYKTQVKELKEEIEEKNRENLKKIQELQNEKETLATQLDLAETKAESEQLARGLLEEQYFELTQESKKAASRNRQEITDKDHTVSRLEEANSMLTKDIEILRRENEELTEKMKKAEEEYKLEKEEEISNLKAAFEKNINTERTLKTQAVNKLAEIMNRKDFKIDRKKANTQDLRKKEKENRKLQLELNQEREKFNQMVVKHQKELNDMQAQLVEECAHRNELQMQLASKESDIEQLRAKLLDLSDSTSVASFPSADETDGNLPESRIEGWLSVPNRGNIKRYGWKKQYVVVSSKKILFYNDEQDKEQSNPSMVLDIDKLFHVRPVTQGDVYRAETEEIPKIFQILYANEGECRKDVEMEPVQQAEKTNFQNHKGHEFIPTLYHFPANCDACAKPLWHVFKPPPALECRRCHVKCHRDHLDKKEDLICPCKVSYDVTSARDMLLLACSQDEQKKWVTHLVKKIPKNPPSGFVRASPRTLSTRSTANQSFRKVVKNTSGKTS
Sequence of UniProt P23921 (P23921 whole entry, looked up): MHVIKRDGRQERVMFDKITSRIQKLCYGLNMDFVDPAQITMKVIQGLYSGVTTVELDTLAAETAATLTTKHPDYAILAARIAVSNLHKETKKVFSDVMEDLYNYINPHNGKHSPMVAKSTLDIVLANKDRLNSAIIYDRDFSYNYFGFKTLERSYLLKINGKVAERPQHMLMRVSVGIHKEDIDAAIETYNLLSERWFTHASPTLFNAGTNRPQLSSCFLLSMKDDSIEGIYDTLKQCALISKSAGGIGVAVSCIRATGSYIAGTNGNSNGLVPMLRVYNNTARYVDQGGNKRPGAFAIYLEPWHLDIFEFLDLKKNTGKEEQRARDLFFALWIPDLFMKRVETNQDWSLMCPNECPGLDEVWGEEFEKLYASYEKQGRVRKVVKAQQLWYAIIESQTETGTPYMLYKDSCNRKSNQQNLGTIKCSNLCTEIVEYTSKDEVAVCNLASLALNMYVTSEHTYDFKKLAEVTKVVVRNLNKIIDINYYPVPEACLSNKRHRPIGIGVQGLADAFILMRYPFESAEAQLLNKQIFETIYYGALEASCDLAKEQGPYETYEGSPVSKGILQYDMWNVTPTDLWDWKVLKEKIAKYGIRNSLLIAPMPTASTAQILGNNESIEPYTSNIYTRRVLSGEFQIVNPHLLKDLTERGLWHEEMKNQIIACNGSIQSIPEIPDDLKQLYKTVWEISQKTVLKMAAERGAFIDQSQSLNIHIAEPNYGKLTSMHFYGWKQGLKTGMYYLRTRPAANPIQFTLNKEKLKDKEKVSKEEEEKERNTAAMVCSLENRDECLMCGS
Sequence of UniProt Q15287 (Q15287 whole entry, looked up): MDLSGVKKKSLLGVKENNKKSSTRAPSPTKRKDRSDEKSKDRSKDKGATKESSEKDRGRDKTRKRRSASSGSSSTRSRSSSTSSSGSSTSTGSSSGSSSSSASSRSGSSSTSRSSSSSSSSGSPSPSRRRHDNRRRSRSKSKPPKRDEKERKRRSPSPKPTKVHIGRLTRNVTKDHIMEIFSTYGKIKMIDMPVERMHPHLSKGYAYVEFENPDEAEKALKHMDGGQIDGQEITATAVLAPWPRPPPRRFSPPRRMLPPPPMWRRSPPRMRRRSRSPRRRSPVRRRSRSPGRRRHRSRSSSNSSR
Sequence of UniProt Q8TC12 (Q8TC12 whole entry, looked up): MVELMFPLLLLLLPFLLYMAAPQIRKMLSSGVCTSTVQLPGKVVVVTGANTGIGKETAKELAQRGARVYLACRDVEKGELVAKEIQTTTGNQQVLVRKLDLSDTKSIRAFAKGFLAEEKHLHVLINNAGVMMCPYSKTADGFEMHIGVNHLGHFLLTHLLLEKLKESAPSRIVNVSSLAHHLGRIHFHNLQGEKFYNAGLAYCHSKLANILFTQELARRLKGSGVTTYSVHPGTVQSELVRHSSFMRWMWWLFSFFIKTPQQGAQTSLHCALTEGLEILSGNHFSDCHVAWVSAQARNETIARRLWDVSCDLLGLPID

On to ROCK1 (UniProt Q13464), for which the log2 fold change is 0.004 (inactive) with alvocidib; 0.013 (inactive) with Tubastatin A; -0.029 (inactive) in assay [1]; -0.02 (inactive) in the assay with defactinib; 0.039 (inactive) in assay [2]; -0.004 (inactive) with encorafenib. Also, the log2 fold change in [3] was -0.019 (inactive); with alisertib, -0.045 (inactive); in [4] it was 0.022 (inactive); with gefitinib it was -0.004 (inactive).

Turning to RAPGEF4 (UniProt Q8WZA2), the log2 fold change was -0.367 (inactive) with alvocidib; 0.156 (inactive) in the assay with Tubastatin A; 0.061 (inactive) in assay [1]; -0.023 (inactive) with defactinib; 0.433 (inactive) in assay [2]; 0.018 (inactive) in the assay with encorafenib. Moreover, the values for the log2 fold change in assay [3] and in [4] were 0.147 (inactive) and 0.196 (inactive), respectively.

As to RAB27A (UniProt P51159), the log2 fold change with alvocidib is 0.087 (inactive); with Tubastatin A, -0.083 (inactive); in assay [1], 0.047 (inactive); with defactinib, -0.001 (inactive); in assay [2], -0.131 (inactive); with encorafenib, 0.027 (inactive). Moreover, the log2 fold change was 0.016 (inactive) in [3], -0.004 (inactive) with alisertib, 0.041 (inactive) in assay [4] and 0.068 (inactive) in the assay with gefitinib.

On to RPL36AL (UniProt Q969Q0), for which the log2 fold change with alvocidib was 0.055 (inactive); with Tubastatin A it was -0.056 (inactive); in [1], 0.023 (inactive); in the assay with defactinib it was 0.026 (inactive); in assay [2], -0.243 (active); in the assay with encorafenib, 0.03 (inactive). In addition, the log2 fold change is -0.08 (inactive) in [3], -0.057 (inactive) in the assay with alisertib, -0.029 (inactive) in assay [4] and -0.07 (inactive) with gefitinib.

As for RDH11 (UniProt Q8TC12), the log2 fold change was -0.071 (inactive) with alvocidib; 0.031 (inactive) with Tubastatin A; 0.011 (inactive) in assay [1]; 0 (inactive) with defactinib; 0.1 (inactive) in assay [2]; 0.092 (inactive) in the assay with encorafenib. In addition, the log2 fold change in assay [3] was 0.149 (inactive); with alisertib, -0.009 (inactive); in [4] it was 0.082 (inactive); in the assay with gefitinib, -0.019 (inactive).

As for RNASEL (UniProt Q05823), the log2 fold change in the assay with alvocidib is 0.054 (inactive); in the assay with Tubastatin A, -0.094 (inactive); in assay [1], -0.034 (inactive); with defactinib it was -0.02 (inactive); in [2] it was 0.012 (inactive); in the assay with encorafenib, 0.029 (inactive). For the same target, the log2 fold change in [3] was 0.144 (inactive); in the assay with alisertib, -0.074 (inactive); in [4], -0.035 (inactive); with gefitinib, 0.061 (inactive).

RNPS1 (UniProt Q15287): the log2 fold change with alvocidib was -0.043 (inactive); with Tubastatin A, 0.102 (inactive); in [1] it was 0.02 (inactive); in the assay with defactinib it was -0.009 (inactive); in assay [2], 0.029 (inactive); in the assay with encorafenib, 0.069 (inactive). The log2 fold change is 0.01 (inactive) in assay [3], 0.02 (inactive) with alisertib, 0.01 (inactive) in assay [4] and 0.006 (inactive) with gefitinib.

Regarding RRM1 (UniProt P23921), the log2 fold change in the assay with alvocidib is -0.004 (inactive); with Tubastatin A, -0.098 (inactive); in [1], -0.007 (inactive); with defactinib it was 0.022 (inactive); in [2], -0.03 (inactive); in the assay with encorafenib, 0.005 (inactive). Besides, the log2 fold change is 0.098 (inactive) in [3], 0.007 (inactive) with alisertib, 0.007 (inactive) in assay [4] and -0.006 (inactive) with gefitinib.

Regarding RAPGEF2, A0A2R8YGD3, the log2 fold change with alvocidib is -0.241 (inactive); in the assay with Tubastatin A it was 0.236 (active); in [1], 0.017 (inactive); with defactinib, 0.119 (inactive); in [2] it was 0.025 (inactive); in the assay with encorafenib, 0.017 (inactive). The log2 fold change was 0.021 (inactive) in assay [3], 0.007 (inactive) with alisertib, -0.017 (inactive) in assay [4] and -0.042 (inactive) with gefitinib.

For the target RSU1 (UniProt Q15404), the log2 fold change is 0.12 (inactive) with alvocidib; 0.057 (inactive) in the assay with Tubastatin A; -0.021 (inactive) in assay [1]; -0.042 (inactive) with defactinib; -0.008 (inactive) in [2]; -0.035 (inactive) with encorafenib. The log2 fold change in [3] is -0.035 (inactive); with alisertib, -0.005 (inactive); in assay [4] it was 0.015 (inactive); with gefitinib it was 0.023 (inactive).

On to RNF168 (UniProt Q8IYW5), for which the log2 fold change with alvocidib is 0.037 (inactive); with Tubastatin A, -0.03 (inactive); in [1], 0.068 (inactive); with defactinib it was -0.026 (inactive); in [2], -0.03 (inactive); in the assay with encorafenib, -0.046 (inactive). The log2 fold change in assay [3] was -0.102 (inactive); with alisertib it was -0.078 (inactive); in assay [4], -0.043 (inactive); with gefitinib, 0.079 (inactive).

As to RPL27 (UniProt P61353), the log2 fold change with alvocidib is 0.049 (inactive); in the assay with Tubastatin A, 0.009 (inactive); in [1] it was -0.015 (inactive); in the assay with defactinib, 0.006 (inactive); in assay [2], 0.056 (inactive); with encorafenib, -0.015 (inactive). Also, the log2 fold change in [3] was 0.012 (inactive); with alisertib it was 0.006 (inactive); in [4] it was 0.006 (inactive); with gefitinib it was -0.023 (inactive).

As to SCNM1 (UniProt Q9BWG6), the log2 fold change was -0.005 (inactive) in the assay with alvocidib; 0.035 (inactive) with Tubastatin A; 0.117 (inactive) in assay [1]; 0.127 (inactive) in [2]; 0.115 (inactive) in the assay with encorafenib; -0.311 (inactive) in assay [3]. Further, the log2 fold change with alisertib is 0.035 (inactive); in assay [4], 0.15 (inactive); in the assay with gefitinib it was 0.114 (inactive).
